High-throughput results from PubChem BioAssay.
SMARCA2 activ: increases SMARCA2 function in MMTV reporter cells; MG213 cells, MMTV-luciferase reporter, dexamethasone, overnight; activation, % at 9.1 µM; 370,000 tested, 1% active; AID 652017; in the data active = activation above about 7.8%
hcDAF-12 act: activators of H. contortus DAF-12 nuclear receptor | HEK293 hcDAF-12 lit1-tk-luc reporter, luminescence; 0% DMSO, 100% Δ7-dafachronic acid | activation, % at 6.8 µM | 370,000 tested, 1.4% active;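 active = activation above the mean of all tested compounds plus 3 SD, cut at about 5.5% in these data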
ssDAF-12 act: activates DAF-12 receptor from parasite S. stercoralis; HEK293 ssDAF-12/GRIP1 lit1-tk-luc reporter, luminescence; % of 3 µM dafachronic acid response; activation, % at 6.8 µM; 370,000 tested, 1% active;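 active = activation above the mean over all tested compounds plus 3 SD, cut at about 0.9% in these data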
DAX1 inh-1: NR0B1 (DAX1) inhibition; HEK293 Gal4-DAX1 luciferase reporter, luminescence; inhibition, % at 6.75 µM; P51843; 340,000 tested, 0.99% active; AID 504766;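 active = inhibition above the mean over all tested compounds plus 3 SD, cut at about 4.2% in these data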;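 also: inhibition shows as a rise in luminescence from relieved DAX1 repression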
Target sequence (P51843 207-470 limits assumed): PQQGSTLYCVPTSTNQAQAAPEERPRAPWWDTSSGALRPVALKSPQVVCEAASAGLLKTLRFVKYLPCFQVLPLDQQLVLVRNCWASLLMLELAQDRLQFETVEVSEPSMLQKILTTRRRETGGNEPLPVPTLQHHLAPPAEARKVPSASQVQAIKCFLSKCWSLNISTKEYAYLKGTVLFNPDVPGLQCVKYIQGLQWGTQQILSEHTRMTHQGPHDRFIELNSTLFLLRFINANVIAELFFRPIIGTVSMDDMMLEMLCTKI
hgDAF12 agonist: activates the H. glycines DAF-12 receptor ligand-binding domain; 370,000 tested, 1.8% active; activation, % at 6.8 µM; HEK293 GAL4-hgDAF12 UAS-luciferase reporter, agonist luminescence; normalized to butyrate control; AID 687014;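 active = activation above a cutoff set at the mean of all screened compounds plus 3 SD, cut at about 10% in these data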
DAX1 inh-2: DAX1 (NR0B1) inhibition, primary screen; HEK293T StAR-luciferase reporter, SF-1/DAX-1 repression relief; inhibition, % at 6.8 µM; 370,000 tested, 1.1% active;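 active = inhibition above the mean over all tested compounds plus 3 SD, cut at about 3.6% in these data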;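 also: higher inhibition means more luminescence from relief of DAX-1 repression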
A number is an active result; i = inactive; nt = no result shown. This is a sample that favours compounds with a hit; in the whole collection about 4.8% have one here.

SMILES	SMARCA2 activ	hcDAF-12 act	ssDAF-12 act	DAX1 inh-1	hgDAF12 agonist	DAX1 inh-2
Cc1ccccc1-n1c(O)c(/C=N/NC(=O)c2ccncc2)c(=O)[nH]c1=O	i	i	i	4.4	i	i
COc1cc(C(=O)O)cc(OC)c1OC	i	i	i	8.4	i	i
OCC#CC[N+]1(CC#Cc2ccccc2)CCOCC1	i	i	i	4.3	i	i
CC(C)(C)n1nnnc1C1CN=C(c2ccccc2)c2ccccc2N1 (configuration not stated)	i	i	i	nt	10.8	i
CCOc1cc(C=C2C(=O)NC(=O)NC2=O)ccc1OS(=O)(=O)c1ccccc1	nt	nt	nt	i	nt	nt
CC(=O)OC1CCC2(C)C(CCC3C2CC(=O)C2(C)C3CC(N3CC3)C2C(C)=O)C1 (configuration not stated)	i	i	i	i	i	i
Cc1cc(S(N)(=O)=O)ccc1N=Cc1c(O)n(-c2ccccc2)c(=O)[nH]c1=O	i	i	i	i	i	i
Cc1cc(O)c(CN2CCN(c3ccccc3)CC2)cc1C	i	i	i	i	i	i
N[C@@H](Cc1ccc(N(CCCl)CCCl)cc1)C(=O)O	i	i	i	i	i	i
O=C(Cn1nc(-c2ccc(Cl)cc2)ccc1=O)N1CCC2(CC1)OCCO2	i	i	i	4.4	i	i
C=Cn1ccnc1P(=S)(c1ccc(Cl)cc1)c1nccn1C=C	i	i	i	5.2	i	i
O=C(CF)NC(NC(=S)Nc1ccccc1O)C(Cl)(Cl)Cl (configuration not stated)	i	i	i	4.9	i	i
CCOC(=O)CC(SP1(=S)OCC2(CC=CCC2)CO1)C(=O)OCC (configuration not stated)	i	i	i	i	i	3.9
Cn1cc(C=C2C(=O)NC(=O)NC2=O)c2ccccc21	i	i	i	i	i	i
Cc1nn(Cc2ccccc2)c(C)c1C=C1C(=O)NC(=S)NC1=O	i	6.1	i	i	i	i
CN(C)Cc1ccccc1OC(=O)N(C)C	i	i	i	i	i	i
Cc1cc(=O)oc2cc(OCC(=O)N3CCC(C(=O)O)(c4ccccc4)CC3)ccc12	i	i	i	i	i	i
CC(C)Oc1ccc(C2C(C#N)=C(N)Oc3c2c(=O)oc2ccccc32)cc1 (configuration not stated)	i	i	i	i	i	i
COc1nc2ccccc2nc1N1CC1	i	i	i	nt	i	i
O=C1NC(=O)N(Cc2ccccc2)C(=O)/C1=C/N1CCCc2ccccc21	i	5.8	i	i	i	i
C=CCn1c(O)c(C(CC)=Nc2cccc(C(F)(F)F)c2)c(=O)[nH]c1=O	i	6.1	i	i	i	i
COc1ccc(-c2nn(CCC#N)cc2C(=O)Nc2cccc([N+](=O)[O-])c2)cc1OC	i	i	i	i	i	i
COCCOC(=O)C1=C(N)OC(C)=C(C(=O)OC)C12C(=O)Nc1ccccc12 (configuration not stated)	i	6.2	i	i	i	i
O=C1NC(=O)C(CCc2ccncc2)(CCc2ccncc2)C(=O)N1CCc1ccc(F)cc1	i	i	i	i	i	i
Cc1ccc(C2NC(=S)NC(c3ccc(C)cc3)C23C(=O)NC(=O)NC3=O)cc1 (configuration not stated)	i	i	i	4.3	i	i
SMILES	SMARCA2 activ	hcDAF-12 act	ssDAF-12 act	DAX1 inh-1	hgDAF12 agonist	DAX1 inh-2
O=C(N/N=C/c1c(O)n(CCC2=CCCCC2)c(=S)[nH]c1=O)c1ccccc1	i	i	i	i	11	i
CCN1CCN(c2ncnc3ccc(Br)cc23)CC1	i	i	i	4.4	i	i
CC(Cc1ccccc1)NC(=O)c1ccc(N)cc1 (configuration not stated)	i	i	i	4.8	i	i
COc1ccc(NC(=S)NC(NC(=O)CF)C(Cl)(Cl)Cl)cc1[N+](=O)[O-] (configuration not stated)	i	i	i	4.6	i	i
O=C1NC(=O)N(Cc2ccccc2)C(=O)/C1=C\C=C\c1ccco1	i	i	i	i	i	i
Cc1ccsc1CNCCc1ccc(F)cc1	i	i	i	i	i	i
O=C1NC(=O)N(CCC2=CCCCC2)C(=O)/C1=C/c1cccs1	i	i	1.7	nt	i	i
COc1ccc(OC)c(-n2c(O)c(/C=C3\C=Nc4ccccc43)c(=O)[nH]c2=O)c1	i	i	2.9	i	i	i
Cc1cc(=O)oc2c(C)c(OCC(=O)N3CCC(C(=O)O)(c4ccccc4)CC3)ccc12	i	i	i	4.6	i	i
Cc1cc(OC(=O)c2ccco2)c2c3c(c(=O)oc2c1)CCC3	i	i	i	i	i	i
CCN1C(=O)/C(=C/c2ccc3c(c2)CCN3CCCCl)C(=O)NC1=S	i	i	1.7	i	i	i
CC(C)C[C@@H]1COc2cccc(N3CCN(C)CC3)c2S(=O)(=O)N1	i	i	i	nt	i	i
CCC(C)C1NC(=O)C2CCCN2C(=O)C(CC(C)C)OC(=O)CCNC(=O)C(C)N(C)C(=O)C(C(C)C)N(C)C1=O (configuration not stated)	i	i	i	i	i	3.7
CC(Cc1ccccc1)NC(=O)C(c1ccc(N)cc1)c1ccc(N)cc1 (configuration not stated)	i	i	i	i	i	i
COC(=O)C1=C(c2ccc(Cl)c(C(F)(F)F)c2)C[C@@H]2CC[C@H]1N2C(=O)NCC1CC1	i	i	i	i	i	i
Fc1cccc(CNCCc2c[nH]c3ccccc23)c1	i	i	i	i	i	i
O=C1NC(=S)NC(=O)C12C(c1ccc(F)cc1)NC(=S)NC2c1ccc(F)cc1 (configuration not stated)	i	i	i	i	i	i
Cc1ccc(OCCOc2cccc(C=C3C(=O)NC(=O)NC3=O)c2)c(C)c1	i	i	1.4	i	11	i
CCOC(=O)[C@]12Cc3cc4ccccc4cc3[C@H]1N(Cc1ccccc1)C(=O)c1cc(OC)ccc12	i	i	i	nt	i	3.7
O=C(c1cc(Br)ccc1Cl)N1CCC2(CC1)OCCO2	i	i	i	i	i	i
COC(=O)C1=C(c2cc3ccccc3o2)C[C@@H]2CC[C@H]1N2C(=O)NCc1ccccc1	i	i	i	i	i	i
Cc1c(CC(=O)N2C[C@H]3C[C@@H](C2)c2cccc(=O)n2C3)c(=O)oc2cc(O)c(Cl)cc12	i	i	i	i	i	i
CC(C)c1ccc(N2C(=O)NC(=O)/C(=C/c3cnc(-c4ccccc4)nc3)C2=O)cc1	i	i	i	i	i	i
O=C(Nc1ccccc1)c1c(O)c2c(n(Cc3ccco3)c1=O)CCCC2	i	i	i	4.3	i	i
O=C1NC(=O)N(c2ccc(F)cc2)C(=O)/C1=C/c1ccsc1	i	i	i	i	i	i
